Experimental findings from PubChem BioAssay (NCI) are described below.

Assay [1] can be described thus: NCI Yeast Anticancer Drug Screen. Data for the rad50 strain (AID 155).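 Also: 0% = growth of vehicle-only cultures of the same strain.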 To be noted: S. cerevisiae rad50 strain growth inhibition; at 50.0 µM; stronger effect = higher value. The procedure, abridged: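 Cells are treated with compound, grown, and their growth is then scored against vehicle-only cultures of the same repair-deficient yeast strain.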
The nature of assay [2]: NCI Yeast Anticancer Drug Screen. Data for the mec2-1 strain (AID 157). To be noted: S. cerevisiae mec2-1 strain, at 50.0 µM, stronger effect = higher value. The method in brief:
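Strain: mec2-1 (DNA repair/cell cycle alteration). Compound exposure, then growth measured; inhibition expressed relative to vehicle.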

A short description of assay [3]: NCI Yeast Anticancer Drug Screen. Data for the sgs1 mgt1 strain (AID 161).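 Also: 0% = growth of cultures given vehicle only.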 To be noted: S. cerevisiae sgs1 mgt1 strain, at 50.0 µM, stronger effect = higher value. The procedure, abridged:
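Inhibition of yeast growth, normalised to vehicle-treated controls, is reported for a strain bearing genetic alterations in DNA damage repair.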

A short description of assay [4]: NCI Yeast Anticancer Drug Screen. Data for the cln2 rad14 strain (AID 165).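 Also: 0% = growth equal to vehicle treated cultures.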 To be noted: S. cerevisiae cln2 rad14 strain, at 50.0 µM, stronger effect = higher value. The procedure, abridged:
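Compounds are applied to the cln2 rad14 yeast strain, and growth is then compared with that of vehicle-treated cultures to give inhibition.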

Assay [5] in a line: NCI Yeast Anticancer Drug Screen. Data for the bub3 strain (AID 167). To be noted: S. cerevisiae bub3 mutant strain, at 50.0 µM, stronger effect = higher value. The procedure, abridged: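 Part of a panel of yeast mutants defective in DNA damage repair or cell cycle regulation. Each strain is grown with compound, and inhibition is calculated relative to solvent-treated cultures.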
Assay [6] in a line: NCI Yeast Anticancer Drug Screen. Data for the mlh1 rad18 strain (AID 175). To be noted: S. cerevisiae mlh1 rad18 strain growth inhibition; at 50.0 µM; stronger effect = higher value. The method in brief: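 Read-out is yeast growth inhibition, calculated against vehicle-only controls. The compound was applied to a strain engineered with DNA damage repair alterations.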

Several values for one entry are separate records, joined by “and”; a condition that tells them apart may be missing. Equal values may be shown once. Compounds without any hit were thinned out: in the full panel of roughly 79,000, 15% have a hit. A structure can be active in one record and inactive in another. Activity calls are given as the source filed them. Rule as the data show it: active = growth inhibition above about 70%; inactive = the rest.

As for `CCN1CCC2(CC1)COCc1ccccc12`, the growth inhibition in assay [1] is 18.3% (inactive); in assay [2] it was 7.8% (inactive); in assay [3] it was 16.4% (inactive); in assay [4], 4.15% (inactive); in assay [5], 3.15% (inactive); in assay [6] it was 29.6% (inactive).

Turning to `C=CCc1cc(C=C(C#N)C#N)cc(OC)c1O`, the growth inhibition in assay [1] was -0.15% (inactive); in assay [2], -2.85% (inactive); in assay [3] it was 10.7% (inactive); in assay [4], 23.1% (inactive); in assay [5], 9.05% (inactive); in assay [6], 11.7% (inactive).

Turning to `CNC(=O)c1cn(C2OC(CO)C(O)C2O)c2ncnc(N)c12` (configuration not stated), the growth inhibition in assay [1] was -5.95% (inactive); in assay [2] it was 8.3% (inactive); in assay [3], 4.7% (inactive); in assay [4], -1.25% (inactive); in assay [5] it was -1.05% (inactive); in assay [6], 5.65% (inactive).

Take `N#CC(C#N)=Cc1cccc(C#N)c1`: the growth inhibition in assay [1] is -0.75% (inactive); in assay [2], 21.4% (inactive); in assay [3], -2.85% (inactive); in assay [4], 19.1% (inactive); in assay [5], -4.75% (inactive); in assay [6], 3.45% (inactive).

For `O=C(c1ccccc1)C1C(C(=O)c2ccccc2)N1Cc1ccccc1` (configuration not stated), the growth inhibition in assay [1] is 5% (inactive) and 21.4% (inactive); in assay [2], 9.9% (inactive) and 4.5% (inactive); in assay [3], 3.8% (inactive) and -9.95% (inactive); in assay [4] it was 2.8% (inactive) and -1.2% (inactive); in assay [5], 27.2% (inactive) and 9% (inactive); in assay [6], -7.8% (inactive) and 6.65% (inactive).

For the molecule `CCOP(=O)(OCC)C(C)(CC)/N=C(\N)NC#N` (configuration not stated), the growth inhibition in assay [1] was -4.8% (inactive); in assay [2] it was -36.9% (inactive); in assay [3], -8.85% (inactive); in assay [4] it was 12% (inactive); in assay [5], 15% (inactive); in assay [6], -18.1% (inactive).

Regarding `[N-]=[N+]=Nc1cc(=O)oc2ccccc12`, the growth inhibition is 25.6% (inactive) in assay [1]; 10.2% (inactive) in assay [2]; -8.25% (inactive) in assay [3]; 13.6% (inactive) in assay [4]; 0.9% (inactive) in assay [5]; 1.1% (inactive) in assay [6].

Take `Clc1ccc(N=P(c2ccccc2)(c2ccccc2)c2ccccc2)cc1.[Cl][Co][Cl]`: the growth inhibition in assay [1] was 49% (inactive); in assay [2], 11.1% (inactive); in assay [3], 44.5% (inactive); in assay [4] it was 18.1% (inactive); in assay [5], 22.1% (inactive); in assay [6], 14.6% (inactive).

With `O=C(Nc1cccc(F)c1)c1c(O)[nH]c(=S)[nH]c1=O`, the growth inhibition in assay [1] is 26.1% (inactive); in assay [2], 14.3% (inactive); in assay [3], 38.4% (inactive); in assay [4], 10.9% (inactive); in assay [5], 21.3% (inactive); in assay [6], 40.2% (inactive).

`c1cc2c(cc1C1OCC3C(c4ccc5c(c4)OCO5)OCC13)OCO2` (configuration not stated): the growth inhibition in assay [1] is 75.1% (active) and 30.8% (inactive); in assay [2] it was 74.6% (active) and -0.05% (inactive); in assay [3], 82.5% (active) and 57.4% (inactive); in assay [4], 44.4% (inactive) and 34.4% (inactive); in assay [5] it was 81.5% (active) and 54.3% (inactive); in assay [6] it was 67% (inactive) and 31.7% (inactive).

In the case of `O.O=[Se](=O)(O)O.[NH-]C1CCCCC1[NH-].[Pt+2]` (configuration not stated), the growth inhibition in assay [1] was -16.1% (inactive); in assay [2], -16.9% (inactive); in assay [3] it was -16.1% (inactive); in assay [4], -21.5% (inactive); in assay [5], -36.1% (inactive); in assay [6] it was -55.5% (inactive).

As to `COc1ccc(C=O)cc1`, the growth inhibition was 41.5% (inactive) in assay [1]; -10.2% (inactive) in assay [2]; -7.5% (inactive) in assay [3]; -21.2% (inactive) in assay [4]; 0.8% (inactive) in assay [5]; 21.5% (inactive) in assay [6].

Turning to `N#CCCNCCC#N`, the growth inhibition was 3.95% (inactive) and 11.8% (inactive) and 12.2% (inactive) in assay [1]; 4.4% (inactive) and -11.6% (inactive) and 3.15% (inactive) in assay [2]; -6.05% (inactive) and 9.35% (inactive) and -2.9% (inactive) in assay [3]; -41.6% (inactive) and 25.7% (inactive) and 16.1% (inactive) in assay [4]; -4.95% (inactive) and 8.65% (inactive) and 1.45% (inactive) in assay [5]; 6.15% (inactive) and 13.7% (inactive) and 14.7% (inactive) in assay [6].

In the case of `Nc1[nH]c(=S)[nH]c(=O)c1Cn1ccnc1`, the growth inhibition in assay [1] is -20.4% (inactive); in assay [2] it was 0.8% (inactive); in assay [3] it was -23.4% (inactive); in assay [4] it was -17.1% (inactive); in assay [5] it was -11.2% (inactive); in assay [6] it was -33.8% (inactive).

With `CC1(C)CN=C(Nc2ccc(F)cc2)S1`, the growth inhibition is 2.55% (inactive) in assay [1]; 0.6% (inactive) in assay [2]; -17.9% (inactive) in assay [3]; 19.3% (inactive) in assay [4]; -17.1% (inactive) in assay [5]; -21.8% (inactive) in assay [6].

In the case of `O=S(=O)(O)O.[Co+2].[NH-]CC[NH-].[NH-]CC[NH-].[NH-]CC[NH-]`, the growth inhibition in assay [1] is 11.1% (inactive); in assay [2], 21.9% (inactive); in assay [3], 9.75% (inactive); in assay [4], 17.8% (inactive); in assay [5], 3.2% (inactive); in assay [6], 1% (inactive).

With `Cc1ccc(OP(Oc2ccc(C)cc2)Oc2ccc(C)cc2)cc1`, the growth inhibition in assay [1] is 32.8% (inactive); in assay [2] it was 10.7% (inactive); in assay [3] it was -6.35% (inactive); in assay [4], -31.6% (inactive); in assay [5], 29.4% (inactive); in assay [6] it was 31.5% (inactive).
